Reference: publication PMC5540273 (PLoS ONE, 2017)

Key:
Details in all cases: concentration: 1 μM, replicates: in singlicate; n = 1
CAMK2G = system: CAMK2G
CAMK4 = system: CAMK4
CAMKK1 = system: CAMKK1
CAMKK2 = system: CAMKK2
CASK = system: CASK
CDC2L1 = system: T1, CDC2L1
T1 construct: gene CDK11B

CDC2L2 = system: CDC2L2
CDC2L5 = system: T2, CDC2L5
T2 construct: gene CDK13

CDK11 = system: T3, CDK11
T3 construct: gene CDK19

CDK2 = system: CDK2
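Note: KINOMEscan kinase panel screen.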

Row | Structure (SMILES) | %Inh (CAMK2G) [%] | %Inh (CAMK4) [%] | %Inh (CAMKK1) [%] | %Inh (CAMKK2) [%] | %Inh (CASK) [%] | %Inh (CDC2L1) [%] | %Inh (CDC2L2) [%] | %Inh (CDC2L5) [%] | %Inh (CDK11) [%] | %Inh (CDK2) [%]
1 | O=C(NCc1cccs1)c1cc(C(=O)c2c(Cl)cccc2Cl)c[nH]1 [GW823670] | 0 | 15 | 0 | 0 | 5 | 0 | 0 | 0 | 14 | 0
2 | CCCC(=O)Nc1n[nH]c2ncc(-c3cccc4ccccc34)cc12 [SB-642057] | 28 | 22 | 20 | 30 | 34 | 0 | 1 | 0 | 0 | 56
3 | Cc1nn2c(=O)cc(N3CCOCC3)nc2n1Cc1cccc(Cl)c1Cl [GSK2342769] | 10 | 25 | 2 | 9 | 0 | 0 | 6 | 0 | 16 | 0
4 | COC(=O)c1c(-c2ccccc2)c2cc(Br)ccc2c(=O)n1Cc1ccc(S(C)(=O)=O)cc1 | 21 | 0 | 10 | 30 | 0 | 11 | 0 | 14 | 24 | 6
5 | COc1cc(OC)cc(-c2cc3cnc(N)nc3nc2NC(=O)NC(C)(C)C)c1 | 23 | 0 | 16 | 29 | 0 | 2 | 0 | 0 | 0 | 0
6 | CCC(=O)c1c(-c2ccccc2)c2cc(Cl)ccc2c(=O)n1Cc1cc(S(C)(=O)=O)n(CCC(C)(C)O)n1 | 18 | 19 | 18 | 28 | 0 | 9 | 13 | 23 | 14 | 0
7 | CCc1ccc(-c2ccc3c(c2)-c2nn(C)cc2S(=O)(=O)N3C)cc1 | 4 | 0 | 22 | 9 | 14 | 0 | 0 | 16 | 8 | 0
8 | Nc1ncnc2c1ncn2-c1cccc(F)c1 [SKF-97560] | 0 | 0 | 0 | 0 | 47 | 1 | 15 | 23 | 0 | 0
9 | COc1ccc(-c2cc3c(C)nc(N)nc3n([C@H]3CC[C@H](OCCO)CC3)c2=O)cn1 | 0 | 5 | 5 | 0 | 0 | 11 | 0 | 0 | 34 | 0
10 | Cc1c(Cn2c(C)nn3c(=O)cc(N4CCO[C@H](C)C4)nc23)cccc1C(F)(F)F [GSK2373690] | 18 | 0 | 0 | 10 | 14 | 0 | 8 | 0 | 14 | 0
11 | COc1ccc(CNC(=O)NC2CCN(c3ccnc(Nc4ccc(F)cc4)n3)C2)cc1 (centres unmarked) [GSK1379706] | 38 | 0 | 17 | 26 | 19 | 2 | 0 | 0 | 22 | 3
12 | CCC(=O)c1c(-c2ccccc2)c2cc(Cl)ccc2c(=O)n1Cc1cc(S(C)(=O)=O)n(CC(F)F)n1 | 0 | 0 | 0 | 6 | 5 | 1 | 2 | 24 | 0 | 0
13 | Cl.NS(=O)(=O)c1cccc(Nc2cc(-c3ccc(F)cc3)n[nH]2)c1 [GW824645] | 0 | 2 | 0 | 0 | 20 | 0 | 0 | 0 | 3 | 5
14 | Cn1c(=O)c(F)c(Nc2ccc(I)cc2F)c2c(=O)n(OC[C@H](O)CO)cnc21 | 34 | 22 | 24 | 33 | 0 | 14 | 15 | 13 | 0 | 0
15 | Cc1ccc(-c2ccc3c(ccc4sc5c(c43)NC[C@@H](C)N=C5N(C)C)n2)cn1 | 0 | 20 | 0 | 0 | 2 | 4 | 0 | 0 | 0 | 0
16 | O=C1NC(=O)C(c2ccccc2)=C1Nc1cccc(O)c1 [SB-390534] | 13 | 0 | 0 | 0 | 1 | 0 | 0 | 1 | 0 | 2
17 | O=c1cc(N2CCOCC2)nc2n(Cc3ccc(F)c(Cl)c3)ccn12 [GSK2297099] | 28 | 0 | 28 | 24 | 2 | 3 | 28 | 0 | 0 | 0
18 | Cc1cccc(-c2nc(Nc3ccc4c(cnn4C)c3)c3ccccc3n2)n1 [GW876731] | 0 | 0 | 2 | 0 | 0 | 0 | 6 | 0 | 10 | 6

Row | Structure (SMILES) | %Inh (CAMK2G) [%] | %Inh (CAMK4) [%] | %Inh (CAMKK1) [%] | %Inh (CAMKK2) [%] | %Inh (CASK) [%] | %Inh (CDC2L1) [%] | %Inh (CDC2L2) [%] | %Inh (CDC2L5) [%] | %Inh (CDK11) [%] | %Inh (CDK2) [%]
19 | CN1C(=O)C(Nc2ccccc2)=C(c2ccccc2)C1=O [SB-300079] | 0 | 0 | 0 | 0 | 0 | 0 | 0 | 0 | 0 | 0
20 | COc1cc2nccc(Nc3cccc(Oc4ccccc4)c3)c2cc1OC.Cl [GW284543] | 19 | 0 | 8 | 19 | 1 | 0 | 11 | 0 | 0 | 0
21 | Fc1cccc(CSc2nnc(-c3ccc4c(c3)CCO4)o2)c1 | 20 | 0 | 9 | 6 | 0 | 0 | 0 | 17 | 0 | 8
22 | COc1cc2ncn(-c3cc(OCc4ccncc4Br)c(C(N)=O)s3)c2cc1OC [GW854278] | 11 | 0 | 15 | 17 | 34 | 5 | 10 | 5 | 11 | 1
23 | O=C(NCCNc1ccnc(Nc2ccc(F)cc2)n1)Nc1ccc2c(c1)OCO2 [GSK1379882] | 21 | 0 | 10 | 15 | 18 | 9 | 20 | 0 | 10 | 0
24 | CCC(=O)c1c(-c2ccccc2)c2cc(Cl)ccc2c(=O)n1Cc1cc(C(=O)NC2CC2)n(C)n1 | 6 | 0 | 2 | 15 | 0 | 4 | 0 | 0 | 3 | 0
25 | COC(=O)c1c(-c2ccccc2)c2cc(Br)ccc2c(=O)n1Cc1ccc(NC(=O)CCC(=O)O)cc1 | 8 | 0 | 0 | 0 | 0 | 16 | 0 | 13 | 7 | 4
26 | Cc1nc(N(C)[C@H]2CN(C(=O)CC#N)CC[C@H]2C)c2cc[nH]c2n1 | 12 | 6 | 7 | 4 | 15 | 0 | 0 | 0 | 0 | 0
27 | COc1cc2ncn(-c3cc(OCc4ccc(S(C)(=O)=O)cc4)c(C(N)=O)s3)c2cc1OC [GW869979] | 0 | 0 | 0 | 0 | 37 | 0 | 14 | 31 | 0 | 0
28 | COc1ccc(-n2cnc3c(N)ncnc32)cc1 [SKF-97236] | 6 | 12 | 0 | 0 | 0 | 0 | 0 | 4 | 0 | 19
29 | COc1cc2nccc(Nc3ccc(OCc4ccc(NC(C)=O)cc4)cc3)c2cc1OC.Cl [GW440135] | 9 | 0 | 11 | 1 | 0 | 0 | 0 | 0 | 34 | 0
30 | O=C(Nc1n[nH]c2nc(-c3ccccc3)c(Br)cc12)C1CC1 [SB-708998] | 4 | 0 | 0 | 0 | 0 | 0 | 0 | 0 | 0 | 0
31 | COc1cc2ncn(-c3cc(OCc4ccncc4)c(C(N)=O)s3)c2cc1OC [GSK336313] | 18 | 0 | 0 | 22 | 7 | 0 | 23 | 0 | 0 | 0
32 | Nc1n[nH]c2ncc(-c3ccccc3)cc12 [SB-517081] | 11 | 0 | 0 | 0 | 24 | 0 | 5 | 0 | 0 | 0
33 | Nc1nc(N)c2nc(-c3ccccc3)[nH]c2n1 [SKF-12778] | 4 | 0 | 6 | 0 | 0 | 0 | 0 | 5 | 0 | 0
34 | Nc1ncnc2c1ncn2-c1cccc2ccccc12 [SKF-97184] | 0 | 38 | 0 | 0 | 22 | 0 | 11 | 26 | 23 | 0
35 | Nc1nc(-c2ccccc2F)c(-c2ccnc3ccccc23)s1 [GW560459] | 10 | 0 | 10 | 4 | 0 | 0 | 8 | 0 | 0 | 0
